Shown are actives, neighbours in structure and some others; about 3.2% of the full set was active somewhere.
USP1 inh – blocks the human USP1/UAF1 deubiquitinase complex; O94782; Potency, µM (titrated, usually from 57.1 µM), inactives show at the top dose activity change, negative = inhibition, hits mostly inhibitors; 0.23% of 390,000 active; recombinant USP1/UAF1, Ub-Rhodamine cleavage fluorescence; note: potency is the fitted concentration of half-maximal effect; nearly all actives have a fitted effect of over 60% in size
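USP1/UAF1 complex (1 nM) preincubated 15 min at room temperature with compound, then Ub-Rho substrate (150 nM final) added. Kinetic fluorescence at 480/540 nm over 6 reads at 60 s intervals; 50 mM HEPES pH 7.8, 0.5 mM EDTA, 0.1 mg/ml BSA, 1 mM TCEP, 0.01% Tween-20.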
Coupling enz – inhibits coupling enzyme system, counter-screen for aldolase hits | AID 2472 | activity change, negative = inhibition, % at 58.2 µM, hits read low | coupling enzyme system counterscreen, AmpLite Red fluorescence | 0.67% of 290,000 active; in the data active = activity change below about -30%
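Counterscreen of the coupled detection system alone, without aldolase: glyceraldehyde-3-phosphate coupling enzymes plus AmpLite Red readout. Compounds at 57.5 uM final, 10 min RT preincubation, 20 min RT reaction, fluorescence 525/598 nm.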
PLK1 PBD inh – inhibitors of human PLK1 polo-box domain binding; Plk1 PBD binding of FITC phosphopeptide, fluorescence polarization; Potency, µM, without a hit: max response, negative = inhibition, hits mostly inhibitors; 2.8% of 360,000 active; note: potency is the fitted concentration of half-maximal effect; series mostly up to about 57 µM; nearly all actives have a fitted effect of over 65% in size
VDR inh – blocks the human vitamin D receptor. AID 504847. VDR-SRC2-3 peptide fluorescence polarization, 2 h. 0.93% of 400,000 active. P11473. Potency, µM, inactives show max response, negative = inhibition, most hits filed as inhibitors; note: potency is the fitted concentration of half-maximal effect
Target sequence (P11473 whole entry, looked up): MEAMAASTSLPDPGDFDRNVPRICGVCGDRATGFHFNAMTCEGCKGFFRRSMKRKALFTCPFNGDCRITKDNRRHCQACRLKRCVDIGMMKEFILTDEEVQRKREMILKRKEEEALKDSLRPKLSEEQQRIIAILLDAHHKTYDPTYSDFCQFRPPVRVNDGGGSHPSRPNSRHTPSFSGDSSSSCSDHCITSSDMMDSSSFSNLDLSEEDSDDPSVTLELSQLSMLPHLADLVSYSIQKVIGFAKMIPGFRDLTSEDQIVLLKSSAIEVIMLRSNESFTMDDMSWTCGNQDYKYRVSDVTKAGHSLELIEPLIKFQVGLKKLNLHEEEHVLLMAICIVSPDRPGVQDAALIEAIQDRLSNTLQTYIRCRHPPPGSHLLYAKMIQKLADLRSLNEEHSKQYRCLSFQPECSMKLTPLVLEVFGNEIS
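Reagent solutions, kept cold and dark, are dispensed first; compounds are then pinned in at 23 nl, plates briefly spun, and incubated 2 h at ambient temperature. Inhibition of VDR–SRC2-3 peptide binding is read by fluorescence polarization.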
USP2a inh – blocks human ubiquitin-specific protease USP2a. O75604. USP2 core, Ub-CHOP2 coupled fluorogenic reporter, 485/531. Potency, µM (doses to about 38.3 µM), without a hit: at the top dose activity change, negative = inhibition, usual class: inhibitors. 0.01% of 330,000 active. AID 463254;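 note: potency is the fitted concentration of half-maximal effect; plate controls were DMSO wells for no effect and full inhibition by NEM control for full effect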
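USP2 core (10nM final) preincubated 30min RT with compound in 20mM Tris-HCl pH 8.0, 2mM CaCl2, 2mM beta-mercaptoethanol, 0.05% CHAPS; 25nM Ub-CHOP2 plus 25nM reporter substrate added, fluorescence (Ex485/Em531) read after 60min.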
GALK inhibitor – blocks human galactokinase activity | P51570 | Purified GALK, Kinase-Glo residual ATP luminescence | Potency, µM (titrated, usually from 57.5 µM), inactives show at the top dose activity change, negative = inhibition, usual class: inhibitors | 0.007% of 270,000 active; note: potency is the fitted concentration of half-maximal effect
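Human GALK (5 nM) with 35 uM ATP and 100 uM galactose in 20 mM HEPES pH 8.0, 5 mM MgCl2, 60 mM NaCl, 1 mM DTT, 0.01% BSA. After 1 h at room temperature, leftover ATP was read by Kinase-Glo Plus luminescence.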
* marks the source's active call; other numbers are inactive results; u = inconclusive; x = no result given; ! = repeats disagree. Unless noted, calls come from the whole dose curve; as a rule, active = well fitted curve in the direction sought with a large enough effect; inconclusive = small, poorly fitted or top-dose-only effect, or another doubt; inactive = no such curve, though single readings can be large; an effect the other way counts as inactive or inconclusive. Unless noted, % is set by controls: 0 for no effect and ±100 for the full control effect.

SMILES | USP1 inh | Coupling enz | PLK1 PBD inh | VDR inh | USP2a inh | GALK inhibitor
O=S(=O)(c1ccc(Cl)cc1)N1CCSC1c1ccco1 (centres undefined) | -28% | -8 | -10% | -10% | 0% | 7%
C=C(CN(C)C)C(=O)c1ccc2c(c1)OCO2 | -14% | x | 15µM* | 79µM* | x | x
CCn1c(O)c(/C=N/N=C2CCCCC2)c2cc(C3=NNC(=O)CC3)ccc21 | -6% | -35* | -4% | -16% | -1% | -2%
CCOC(=O)c1nc2c(=O)n(C)c(=O)n(C)c2n(C)c1=O | -9% | x | -3% | -2% | x | x
COc1ccccc1-c1noc(-c2cc(OC)c(OC)c(OC)c2)n1 | -20% | 1 | 8.4µM* | u | 0% | 2%
Cc1cc(C)cc(NC(=S)Nc2cccc3cnccc23)c1 | -27% | -36* | u | -9% | 4% | 0%
CCOc1ccccc1NC(=O)CSc1nc2nc(-c3cccs3)cc(C(F)(F)F)c2c(=O)[nH]1 | -5% | 8 | 21µM* | 3% | 3% | -6%
OC(COC(c1ccccc1)c1ccccc1)CN1CCOCC1 (centres undefined) | -11% | 3 | 30µM* | -25% | -1% | 7%
O=C(CCN1C(=O)/C(=C/c2ccco2)SC1=S)Nc1ccc(O)cc1C(=O)O | u | 0 | 0% | u | 2% | x
CCOC(=O)N1CCN(C2=C(NS(=O)(=O)c3ccc(Br)cc3)C(=O)c3ccccc3C2=O)CC1 | -25% | x | -18% | x | x | x
COc1cccc2nc3cc(C)c(C)cc3nc12 | u | -39* | 17µM* | 22µM* | 4% | -2%
O=S(=O)(c1ccc(=S)[nH]c1)N1CCOCC1 | -18% | x | 7.5µM* | -21% | 2% | x
CCCOCC1CC2(SC(=Nc3ccc(C)cc3)NC2=O)C(=O)O1 (centres undefined) | -21% | -1 | 27µM* | 5% | 3% | -2%
COc1cc(CN2CCN(CCCc3ccccc3)C(CCO)C2)cc(OC)c1O (centres undefined) | -22% | -41* | -25% | -24% | 0% | 5%
Cc1ccccc1NC(=O)Nc1nc2ccc(S(C)(=O)=O)cc2s1 | -1% | 1 | -13% | -13% | 0% | 0%
O=C(NNc1cc(Cl)cc(Cl)c1)c1sccc1Cl | x | x | x | 8% | x | x
CC(C)S(=O)(=O)C1=NSC2=NC(=O)/C(=C\c3ccc(-c4ccccc4)o3)C(=N)N21 | 0% | 15 | 30µM* | u | 1% | -24%
C=CCn1c(O)c(C2=c3ccccc3=NC2=O)s/c1=N/c1nccs1 | -18% | 2 | -1% | -2% | 0% | 2%
O=C1NC(c2cccc3ccccc23)Nc2ccccc21 (centres undefined) | u | x | -7% | 12% | x | x
S=c1[nH]nc(Cc2sc(-c3ccccc3)nc2-c2ccccc2)o1 | -9% | 12 | -26% | u | 0% | 28µM*
Cc1ccc(N(CC(=O)N/N=C/c2cccs2)S(C)(=O)=O)cc1 | -10% | -8 | -1% | 7% | 0% | 0%
Cc1ccc(C(=O)N/C(=C/c2ccccc2F)C(=O)NCCCn2ccnc2)cc1 | -14% | x | 27µM* | -9% | 1% | -2%
NC(=O)NOCc1ccc(Cl)cc1Cl | -11% | 2 | 27µM* | -22% | -7% | 7%
CCN(CC)CCNC(=O)CSc1c2c(nc3cc(Cl)ccc13)CCCC2 | -27% | -20 | -10% | u | 1% | 5%
CN(C)c1ccc(/C=C(\NC(=O)c2ccccc2)C(=O)NCCCn2ccnc2)cc1 | -18% | 0 | -10% | 13% | 1% | -2%
SMILES | USP1 inh | Coupling enz | PLK1 PBD inh | VDR inh | USP2a inh | GALK inhibitor
CCc1cccc(C)c1Nc1c(-c2ccc(N3CCOCC3)cc2)nc2ncccn12 | -22% | x | x | -3% | x | x
Cc1c(Cc2ccccc2)c(=O)oc2cc(O)ccc12 | -19% | 15 | -7% | 8% | 3% | 3%
Cc1nnc(NC(=O)C2c3ccccc3Oc3ccccc32)s1 | 2% | -2 | 21µM* | u | 2% | -2%
NS(=O)(=O)c1cc(C(=O)OCC(=O)c2ccc3c(c2)OCCO3)ccc1Cl | -16% | 4 | 30µM* | -19% | -1% | 0%
O=C(COC(=O)c1ccc(S(=O)(=O)N2CCCC2)cc1)Nc1ccc(N2CCOCC2)cc1 | -12% | 1 | 9.5µM* | u | -3% | -1%
CCCC(=O)NC(NC1CCS(=O)(=O)C1)C(Cl)(Cl)Cl (centres undefined) | -19% | 1 | 27µM* | -2% | -1% | 0%
Cc1cc(Cl)c2oc(C(=O)N(C)CCCCN3CCOCC3)c(C)c2c1 | -10% | 2 | -19% | -2% | 2% | 0%
Cc1ccccc1C(=O)NC(=S)Nc1sc2c(c1C#N)CCCC2 | -9% | 2 | u | -14% | -2% | 0%
O=c1c2ccsc2ncn1Cc1ccc(Cl)cc1 | -12% | 0 | -1% | -5% | 2% | -4%
CCOc1ccc(NC(=O)CC)cc1 | x | 2 | x | x | 13% | 0%
COc1ccccc1Nc1ccc([N+](=O)[O-])cc1N | u | -6 | 27µM* | -12% | -1% | -2%
COc1ccc(N2C(=O)c3ccc(C(=O)OC(C)C)cc3C2=O)cc1 | -24% | 1 | 2.7µM* | -20% | 3% | -2%
Fc1ccccc1NC(=S)NCc1ccccc1 | -18% | -1 | -11% | 17% | -2% | 0%
CCN(CC)CCOc1nc(C)nc2c1oc1ccccc12 | -17% | -1 | 27µM* | -3% | -1% | 5%
C/C(CC1CC2=C(CC1(C)C)C(C)(C)CCC2)=N\NC(N)=S (centres undefined) | -7% | -6 | 17µM* | 79µM* | 1% | 0%
Cc1ccc(N=Cc2nc(-c3ccco3)oc2O)cc1 | u | -1 | -2% | 21% | 1% | 10%
Fc1ccccc1NC(=S)NCCc1ccccc1 | -20% | 0 | 3µM* | -22% | 3% | -5%
COc1ccccc1NC(=O)c1ccc(S(=O)(=O)NCc2ccco2)cc1 | -13% | 0 | -5% | 8% | 4% | 18%
CCOc1ccc(N2C(=O)/C(=C/c3ccco3)N(C)C2=S)cc1 | -11% | 1 | -8% | -13% | 2% | 0%
O=C(O)c1[nH]c2ccccc2c1C(c1ccccc1)c1c(C(=O)O)[nH]c2ccccc12 | -23% | 14 | 27µM* | u | -1% | -6%
COc1ccccc1CN(Cc1nc2ccccc2c(=O)[nH]1)C(=O)Nc1ccccc1 | -8% | 0 | 4% | 4% | 1% | 0%
N=c1oc2c3c4c(cc2cc1C(=O)Nc1ccccc1)CCCN4CCC3 | 10µM* | -9 | 3.4µM* | -12% | u | 2%
